From PubChem BioAssay AID2685 (National Center for Advancing Translational Sciences (NCATS), 2010) come the findings set out here.

The structures appear in SMILES notation. Where “and” joins values, the source holds several entries; their conditions need not be identical. Identical values can stand only once. Out of some 320,000 compounds screened, about 2,100 (0.66%) were called active. Not shown: some 53% with an inconclusive outcome. This is one part of a sample in which actives are shown more often than they occur. Calls follow the shape of the dose curve; as a rule, active = well fitted inhibition curve with a large enough effect in the signal ratio, with a control signal flat (not every such curve was filed as active); inconclusive = small, poorly fitted or top-dose-only effect, or effect the other way, or a change in a side signal; inactive = flat fitted curve, though single readings scatter; the % refers to the signal ratio.
Potency is read from the fitted curve at half-maximal effect.

The test is described as follows: qHTS Assay for Lipid Storage Modulators in Drosophila S3 Cells.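 As to cell number change: cells counted by Cell Tracker Red CMTPX staining in the red channel.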 As to lipid storage change, negative = inhibition: % is scaled to controls: 0 for no effect and ±100 for the full control effect. As to conditions: BODIPY lipid droplet fluorescence, 18-24 h, cells fed with added oleic acid; cell number change: measured here: cell count max response; series mostly up to 46.1 µM; lipid storage change, negative = inhibition: at the top concentration. The gist of the method:
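Laser-scanning cytometry quantifies lipid droplet accumulation (500–530 nm total intensity; droplet/cell object ratio) in oleic acid-fed (400 uM added) Drosophila S3 cells treated with a concentration series. 20 uM Triacsin C defined 100% inhibition.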
In general terms: Quantitative high-throughput screening tests each substance at several concentrations.
As for `CC1=NOC(=O)/C1=C/c1ccc(N(C)C)cc1`, the “lipid storage change, negative = inhibition” value was -7.07% (inactive) and the cell number change stood at -16.6%.

On to `O=C1CCCC(=O)N1c1ccc(N2CCN(c3ccccc3)CC2)c([N+](=O)[O-])c1`, for which the “lipid storage change, negative = inhibition” value is 6.96% (inactive) and the cell number change worked out at -1.18%.

In the case of `COc1cc(/C=C2\C(=O)N(C)C(=S)N2C)ccc1O`, the “lipid storage change, negative = inhibition” value is 2.76% (inactive) and the cell number change was -9.16%.

For `Cc1ccccc1NC(=O)C(=O)NC(C)CCc1ccccc1` (centres undefined), the Potency was 7.31 µM (active) and the cell number change was 7.44%.

In the case of `Cc1cc(C)c(S(=O)(=O)N2CCN(C(=O)N3CCOCC3)CC2)c(C)c1`, the Potency is 3.66 µM (active) and the cell number change was determined as -4.21%.

In the case of `CCN(CC)c1ccc(/C=N/n2c(C)cc(C)cc2=O)cc1`, the “lipid storage change, negative = inhibition” value is 18.4% (inactive) and the cell number change is 0.542%.

Take `Cc1ccc(C(O)P(=O)(OC2CCCCC2)OC2CCCCC2)cc1` (centres undefined): the compound was classed as inactive and the cell number change was determined as 22.2%.

For `C=CCOc1ccccc1CN(C(=O)CCl)c1ccc2c(c1)OCO2`, the Potency was 9.2 µM (active) and the cell number change is 10.9%.

`CCOc1ccc(-c2nnn(CC(=O)NCc3cccs3)n2)cc1`: the “lipid storage change, negative = inhibition” value is 7.4% (inactive) and the cell number change was -5.47%.

Consider `COc1ccc(N=C2S/C(=C\c3cc(C)n(C)c3C)C(=O)N2C)cc1`, for which the “lipid storage change, negative = inhibition” value was -14.9% (inactive) and the cell number change worked out at 20.4%.

On to `O=C(Nc1ccc(N2CCOCC2)cc1)C1CCCN(S(=O)(=O)c2cccc(C(F)(F)F)c2)C1` (centres undefined), for which the “lipid storage change, negative = inhibition” value was 9.49% (inactive) and the cell number change was 2.4%.

`CC(=O)Nc1ccc(NC(=O)c2cc(-n3cnnc3)ccc2Cl)cc1`: the compound was classed as inactive.

On to `CC(=O)CCc1oc2ccc(C)cc2c1-c1ccccc1`, for which the “lipid storage change, negative = inhibition” value is 20.7% (inactive) and the cell number change was 1.81%.

For the compound `COc1cc(/C=C2/C(=N)N3N=C(C)SC3=NC2=O)ccc1OS(=O)(=O)c1ccc(C)cc1`, the compound was called inactive and the cell number change was -5.04%.

In the case of `Cc1cccc(OCCOCCN2CCOCC2)c1C`, the “lipid storage change, negative = inhibition” value was 4.65% (inactive) and the cell number change came out at 8.47%.

Take `Cc1ccc(NC2CCCN(C(=O)c3cnc4ccccn4c3=O)C2)cc1C` (centres undefined): the “lipid storage change, negative = inhibition” value was -4% (inactive) and the cell number change is 10.1%.

Regarding `CCOC(=O)NC(=O)CSc1cc(C)c2cc(C)cc(C)c2n1`, the “lipid storage change, negative = inhibition” value is 4.15% (inactive) and the cell number change was found to be -6.06%.

For the compound `Cc1c(C(=O)NCC2CCCO2)oc2ccc(S(=O)(=O)N3CCCC3)cc12` (centres undefined), the “lipid storage change, negative = inhibition” value was -9.13% (inactive) and the cell number change was -3.78%.

Regarding `CCCCn1c(=O)[nH]c(=O)c2c1nc(-c1ccc(OC)c(Br)c1)n2CC(C)C`, the Potency is 0.326 µM (active) and the cell number change is 9.66%.

`COCCCNC(=O)CS(=O)Cc1nc(-c2ccccc2C)oc1C` (centres undefined): the “lipid storage change, negative = inhibition” value was 5.85% (inactive) and the cell number change is -1.92%.

Turning to `Cc1onc(-c2c(F)cccc2Cl)c1C(=O)ONC(=O)c1ccccc1`, the “lipid storage change, negative = inhibition” value is -0.558% (inactive) and the cell number change was determined as 10.6%.

Consider `CC(=O)Nc1ccc(Nc2nnc(-c3ccc(O)cc3)c3ccccc23)cc1`, for which the “lipid storage change, negative = inhibition” value was 7.47% (inactive) and the cell number change worked out at 9.07%.

For the compound `Cc1ccc(NC(=O)C(C)SCC(=O)Nc2ccc(F)cc2)cc1S(=O)(=O)N1CCOCC1` (centres undefined), the “lipid storage change, negative = inhibition” value was 19.8% (inactive).

In the case of `O=C(O)c1cnn(-c2ccccc2)c1-c1ccncc1`, the compound was called inactive.

Regarding `O=C(COC(=O)C1CCN(c2ccc(C(F)(F)F)cn2)CC1)NCc1ccc(Cl)cc1Cl`, the “lipid storage change, negative = inhibition” value was -2.28% (inactive) and the cell number change came out at 7.81%.

For `COc1ccc(NC(=O)C2CCN(S(C)(=O)=O)CC2)cc1OC`, the “lipid storage change, negative = inhibition” value was 16.9% (inactive) and the cell number change is 11.1%.

In the case of `Cc1ccc(/C=N/NC(=O)c2ccc(Br)o2)s1`, the Potency was 3.66 µM (active) and the cell number change was -8.7%.

As for `COC(=O)c1cc(-c2ccccc2)c2c(=O)n(C)c(=O)n(C)c2n1`, the “lipid storage change, negative = inhibition” value is 8.5% (inactive) and the cell number change is 0.987%.

In the case of `CCOc1ccc(NC(=O)CCN2CCCCC2)cc1`, the “lipid storage change, negative = inhibition” value is -2.95% (inactive) and the cell number change was determined as 9.23%.

With `CCN(CC)CCNC(=O)c1ccc(NC(=O)c2ccc(F)cc2F)cc1`, the “lipid storage change, negative = inhibition” value is 0.115% (inactive) and the cell number change is 0.662%.

As for `Cc1cccc(-c2nc(CN3CCCC(C(=O)NC4CCCCCC4)C3)c(C)o2)c1` (centres undefined), the “lipid storage change, negative = inhibition” value was -4.34% (inactive) and the cell number change was 2.33%.

On to `COc1ccc(N2C(=O)NC(NC(=O)C(C)(C)C)(C(F)(F)F)C2=O)cc1` (centres undefined), for which the “lipid storage change, negative = inhibition” value is 4.27% (inactive) and the cell number change turned out to be -16.8%.

Consider `CCC(C)OC(=O)C1=C(C)OC23OC(N)=C(C#N)C12C(=O)c1ccccc13` (centres undefined), for which the “lipid storage change, negative = inhibition” value is -4.01% (inactive) and the cell number change turned out to be 2.42%.

As to `CC1CCCC(C)N1C(=O)CSc1nnc(NC(=O)c2cccs2)s1` (centres undefined), the “lipid storage change, negative = inhibition” value is 13% (inactive) and the cell number change came to 3.67%.

Turning to `Cc1nnc(NC(=O)c2sc3nc(-c4cccs4)cc(C(F)(F)F)c3c2N)s1`, the Potency was 9.2 µM (active) and the cell number change is 18.6%.

As for `CC1CCc2sc(C(=O)NNC(=S)NCC3CCCO3)cc2C1` (centres undefined), the “lipid storage change, negative = inhibition” value was 7.7% (inactive) and the cell number change stood at 20%.

`COc1ccc(CNC(=O)CN2C(=O)NC(C)(c3ccc(C(C)(C)C)cc3)C2=O)cc1` (centres undefined): the “lipid storage change, negative = inhibition” value is 2.76% (inactive) and the cell number change was 5.69%.

For `Cn1nc(C(=O)NNC(=O)C(CCC(N)=O)NS(=O)(=O)c2ccc(Cl)cc2)c2ccccc2c1=O` (centres undefined), the “lipid storage change, negative = inhibition” value was 6.87% (inactive) and the cell number change stood at 15.9%.

Take `O=C(c1ccc(Cl)cc1)c1ccc(CN2C(=O)c3ccccc3C2=O)o1`: the “lipid storage change, negative = inhibition” value is 2.8% (inactive) and the cell number change worked out at 8.92%.

On to `O=C(Nc1ccccn1)c1onc2c1CCCC2`, for which the “lipid storage change, negative = inhibition” value is 0.434% (inactive).

For `O=C1NC(=S)S/C1=C\C=C\c1ccc([N+](=O)[O-])o1`, the Potency is 6.51 µM (active) and the cell number change was -18.3%.

As to `CSc1nnc(-c2ccccc2)n1N`, the “lipid storage change, negative = inhibition” value is 3.24% (inactive) and the cell number change was 9.66%.

Regarding `CCOCCCn1c(=S)[nH]c2cc(C(=O)NCCc3ccccc3)ccc2c1=O`, the compound was classed as inactive.

For `O=c1c2ccccc2nc(SCc2nc3ccccc3s2)n1CCCO`, the “lipid storage change, negative = inhibition” value was 0.263% (inactive) and the cell number change was -14.5%.

Turning to `COc1ccc(CC(=O)Nc2ccc(-c3noc(-c4ccc(Cl)cc4)n3)cc2)cc1`, the “lipid storage change, negative = inhibition” value was -5.45% (inactive) and the cell number change was -6.7%.

Take `CN(Cc1ccco1)c1ncnc2ccc(-c3ccoc3)cc12`: the Potency was -1.69% and -0.798%.

Consider `COc1cccc(N2CCN(C(C)C(=O)NC34CC5CC(CC(C5)C3)C4)CC2)c1` (centres undefined), for which the Potency is 1.3 µM (active) and the cell number change is -27.6%.

Turning to `O=C(c1ccccc1)N(Cc1ccc(F)cc1)Cc1nc2ccccc2c(=O)[nH]1`, the “lipid storage change, negative = inhibition” value is 4.2% (inactive) and the cell number change came out at -10.1%.

With `CC(C)(C)[C@H]1CCC(=O)N([C@H](CN=[N+]=[N-])Cc2ccccc2)CC1`, the result was inactive and the cell number change turned out to be 22%.

With `CCCCc1c(O)nc2sc3cc(OC)ccc3n2c1=O`, the Potency was 10.3 µM (active) and the cell number change came to 9.25%.
